Consider 40 compounds from PubChem BioAssay (NCATS).

“And” between values parts separate entries of the source, which are not always exact repeats. Equal values may be shown once. Results filed as inconclusive are left out. Where a call stands in place of a potency, no number is given. The source holds several records for some structures; these can differ, active in one and inactive in another. The source made the active and inactive calls. The call rests on the fitted dose curve; in most records, active means well fitted inhibition curve with a large enough effect; inconclusive means small, poorly fitted or top-dose-only effect; inactive means no such curve, though single readings can be large or run the other way.

This assay is described as follows: Primary qHTS for inhibitors of nuclear receptor binding SET domain protein 2 (NSD2) in an RCH-ACV wild type WT cells (2C) (AID 1645877). Further: nearly all actives have a fitted effect of over 70% in size. Particulars: RCH-ACV (leukaemia line) NSD2 WT (2C) viability, CellTiter-Glo, 72 h; series mostly up to 44.9 µM. An excerpt:
Assay Provider: Jonathan D. Licht, MD
University of Florida College of Medicine, Gainesville, FL
Mutations in epigenetic regulators are common in relapsed pediatric acute lymphoblastic leukemia (ALL). Here, we uncovered the mechanism underlying the relapse of ALL driven by an activating mutation of the NSD2 histone methyltransferase (p.E1099K). […] Correction of this mutation restored glucocorticoid sensitivity. The transcriptional response to glucocorticoids was blocked in NSD2 mutant cells due to depressed glucocorticoid receptor (GR) levels and the failure of glucocorticoids to autoactivate GR expression. […] Pre-treatment of NSD2 p.E1099K cell lines and PDX samples with PRC2 inhibitors reversed glucocorticoid resistance in vitro and in vivo.
High-throughput drug screening of isogenic RCH-ACV cell lines was performed at the National Center for Advancing Translational Science (NCATS), National Institutes of Health as previously described (1). Briefly, isogenic RCH-ACV NSD2 p.E1099K mutant (9B) and WT cells (2C) were plated at 500 cells/well in a 1536-well plate with a 72-hour incubation with compounds prior to addition of CellTiter-Glo to assess cell viability. NCATS libraries screened include: NPC, MIPE 5.0, Kinase and NPACT. To determine compound activity in the qHTS assay, the concentration-response data for each sample was plotted and modeled by a four-parameter logistic fit yielding IC50 and efficacy (maximal response) values. The area under the curve (AUC) of the dose-response curve ensures both efficacy (magnitude of cell killing) and potency (concentration that elicits cell killing) are accounted for in the analysis of activity.
1. Tobie D Lee, Olivia W Lee, Kyle R Brimacombe, Lu Chen, Rajarshi Guha, Sabrina Lusvarghi, Bethilehem G Tebase, Carleen Klumpp-Thomas, Robert W Robey, Suresh V Ambudkar, Min Shen, Michael M Gottesman, Matthew D Hall. A High-Throughput Screen of a Library of Therapeutics Identifies Cytotoxic Substrates of P-glycoprotein. Mol Pharmacol. 2019, Nov;96(5):629-640.
A general note: qHTS replaces the single test concentration by a dilution series.
With `O=C(NCCc1c[nH]c2ccccc12)c1cccnc1`, the Potency result was “inactive”.
Turning to `COc1ccc(CN(CCN(C)C)c2ncccn2)cc1`, the Potency result is “inactive”.
With `O=c1[nH]c(=O)n([C@H]2C[C@H](O)[C@@H](CO)O2)cc1F` the figure was 8.4 nM (active) and 46.8 nM (active); with `CC(C)(C)CC(C)(C)c1ccc(O)c(-n2nc3ccccc3n2)c1`, “inactive”; with `CCC(Cc1c(I)cc(I)c(N)c1I)C(=O)O` (stereo not given), “inactive”.
As for `CC(C)Cn1cnc2c1c(=O)n(C)c(=O)n2C`, the entry is “inactive”; as for `CC(=O)Nc1ccc(S(=O)(=O)Nc2ccc([N+](=O)[O-])cc2)cc1`, “inactive”; as for `O=C(O)CCNC(=O)c1ccccc1`, “inactive”.
With `CCCCCCCCCCCCCCCC(=O)O` the entry was “inactive”; with `CCCCCCCCCCCCCCCCO`, “inactive”.
With `Cc1cc(-c2ccccc2)nnc1NCCN1CCOCC1`, the Potency result is “inactive”.
With `CCOC(=O)[C@H](CCc1ccccc1)N[C@@H](C)C(=O)N1[C@H](C(=O)O)C[C@@H]2CCC[C@@H]21` the entry was “inactive”.
With `CCN(CC)CCOC(=O)C1(c2ccccc2)CCCC1` the entry was “inactive”.
With `CCN(CC)CCOc1ccc2c(c1)C(=O)c1cc(OCCN(CC)CC)ccc1-2` the figure was 9.44 µM (active); with `CCCCCCCCCCCCCCC[C@H](O)[C@@H](N)CO`, 5.96 µM (active); with `C[C@H]1O[C@@H](O[C@H]2CC[C@@]3(C)[C@H](CC[C@@H]4[C@@H]3C[C@@H](O)[C@]3(C)[C@@H](C5=CC(=O)OC5)CC[C@]43O)C2)C[C@H](O)[C@@H]1O[C@H]1C[C@H](O)[C@H](O[C@H]2C[C@H](O)[C@H](O[C@@H]3O[C@H](CO)[C@@H](O)[C@H](O)[C@H]3O)[C@@H](C)O2)[C@@H](C)O1`, 0.0944 µM (active).
Turning to `C[N+]12CCC(CC1)C(OC(=O)C(O)(c1ccccc1)c1ccccc1)C2` (stereo not given), the Potency entry was “inactive”.
Turning to `CCO[C@@H]1O[C@H](C(COCc2ccccc2)OCc2ccccc2)[C@H](OCc2ccccc2)[C@H]1O` (stereo not given in full), the Potency was 21.1 µM (active).
With `Cc1c(-c2ccccc2)oc2c(C(=O)OCCN3CCCCC3)cccc2c1=O` the entry was “inactive”.
With `CC1CCc2c(N3CCC(O)CC3)c(F)cc3c(=O)c(C(=O)O)cn1c23` (stereo not given) the entry was “inactive”; with `CCOc1cc(OCC)c(C(=O)CCC(=O)O)cc1OCC`, “inactive”; with `CCN(CC)CCNC(=O)c1cc(Br)c(N)cc1OC`, “inactive”.
As for `CC(=O)Nc1ncc([N+](=O)[O-])s1`, the entry is “inactive”; as for `CC(=O)O[C@H]1C[C@@H]2CC[C@@H]3[C@H](CC[C@@]4(C)[C@H]3C[C@H]([N+]3(C)CCCCC3)[C@@H]4OC(C)=O)[C@@]2(C)C[C@@H]1N1CCCCC1`, “inactive”; as for `OC1C(O)C(O)C(O)C(O)C1O` (stereo not given), “inactive”.
On to `FC(F)(F)C(F)(F)C(F)(F)C(F)(F)C(F)(F)C(F)(F)C(F)(F)C(F)(F)Br`, for which the Potency entry was “inactive”.
As for `Cc1cc2c(OCC(CNC(C)(C)C)OC(=O)c3ccccc3)cccc2[nH]1` (stereo not given), the entry is “inactive”.
With `CCCCCCCCCCCCCC[N+](C)(C)Cc1ccccc1` the figure was 0.237 µM (active); with `O=C(O)c1ccc(S(=O)(=O)N(Cl)Cl)cc1`, “inactive”.
With `CN(C)C(=O)Nc1ccc(Cl)c(Cl)c1` the entry was “inactive”.
Consider `Cc1ccc(S(=O)(=O)NC(=O)NC2CCCC2)cc1`, for which the Potency result is “inactive”.
As for `NC(=S)N/N=C/c1cccnc1`, the entry is “inactive”; as for `CCCCCCCCOc1ccc(C(=O)c2ccccc2)c(O)c1`, “inactive”; as for `COc1cc([C@H]2Oc3cc([C@H]4Oc5cc(O)cc(O)c5C(=O)[C@@H]4O)ccc3O[C@@H]2CO)ccc1O`, “inactive and 23.5 µM (active)”.
As for `Cc1cc(C)cc(OCC2CNC(=O)O2)c1` (stereo not given), the entry is “inactive”.
Turning to `CC[C@]12CCCN3CCc4c(n(c5ccccc45)C(=O)C1)[C@@H]32`, the Potency was 5.96 µM (active).
As for `C[C@@H](O)[C@H]1C(=O)N2C(C(=O)O)=C(S[C@@H]3CN[C@H](CNS(N)(=O)=O)C3)[C@H](C)[C@H]12`, the entry is “inactive”; as for `Cl/C(=C\n1cncn1)c1ccc(Cl)cc1Cl`, “inactive”; as for `Cc1cccc(C)c1NC(=O)CN1CCCCCC1`, “inactive”.
For the compound `CN1CCN(CCC(=O)N2c3ccccc3Sc3ccc(C(F)(F)F)cc32)CC1`, the Potency was 23.7 µM (active).
